Results filed as inconclusive are left out. Entries that show only a call come without a potency. Activity calls are given as the source filed them. Calls follow the shape of the dose curve; as a rule, active = well fitted curve in the direction sought with a large enough effect; inconclusive = small, poorly fitted or top-dose-only effect, or another doubt; inactive = no such curve, though single readings can be large; an effect the other way counts as inactive or inconclusive.
Columns and labels:
[1] = qHTS of pediatric cancer cell lines to identify multiple opportunities for drug repurposing: Primary screen for BT-37 cells (AID 1347094); also: potency is read from the fitted curve at half-maximal effect
In short: (§1)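 ATP-based luminescence (CellTiter-Glo) quantifies viability after a 48-hour exposure. Compounds are dosed across 8 or 11 final concentrations; DMSO and 2.3 µM bortezomib serve as controls.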

[2] = qHTS of pediatric cancer cell lines to identify multiple opportunities for drug repurposing: Primary screen for NB-EBc1 cells (AID 1347095)
In short: as §1

[3] = qHTS of pediatric cancer cell lines to identify multiple opportunities for drug repurposing: Primary screen for U-2 OS cells (AID 1347096); also: nearly all actives have a fitted effect of over 50% in size
In short: (§2)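 Cells (500-1,000/well) rested 5 h, then received compounds for 48 h; metabolically active cells were measured by CellTiter-Glo luminescence. Final concentrations spanned up to 46 µM (MIPE, 11-point) or 0.59 nM-46 µM (NPC, 8-point) in primary screens, 11-point in follow-ups.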

[4] = qHTS of pediatric cancer cell lines to identify multiple opportunities for drug repurposing: Primary screen for NB1643 cells (AID 1347099); also: nearly all actives have a fitted effect of over 50% in size
In short: as §1

[5] = qHTS of pediatric cancer cell lines to identify multiple opportunities for drug repurposing: Primary screen for LAN-5 cells (AID 1347100); also: potency is read from the fitted curve at half-maximal effect
In short: as §2

[6] = qHTS of pediatric cancer cell lines to identify multiple opportunities for drug repurposing: Primary screen for BT-12 cells (AID 1347101); also: nearly all actives have a fitted effect of over 25% in size; also: potency is read from the fitted curve at half-maximal effect
In short: as §2

[7] = qHTS of pediatric cancer cell lines to identify multiple opportunities for drug repurposing: Primary screen for Rh18 cells (AID 1347102); also: nearly all actives have a fitted effect of over 65% in size
In short: as §2

[8] = qHTS of pediatric cancer cell lines to identify multiple opportunities for drug repurposing: Primary screen for Saos-2 cells (AID 1347097); also: nearly all actives have a fitted effect of over 40% in size; also: potency is read from the fitted curve at half-maximal effect
In short: as §1

[9] = qHTS of pediatric cancer cell lines to identify multiple opportunities for drug repurposing: Primary screen for SK-N-SH cells (AID 1347098); also: nearly all actives have a fitted effect of over 65% in size; also: potency is read from the fitted curve at half-maximal effect
In short: as §2

| SMILES | Potency [1] | Potency [2] | Potency [3] | Potency [4] | Potency [5] | Potency [6] | Potency [7] | Potency [8] | Potency [9] |
| --- | --- | --- | --- | --- | --- | --- | --- | --- | --- |
| COCCCC/C(=N\OCCN)c1ccc(C(F)(F)F)cc1 | inactive | inactive | inactive | inactive | inactive | inactive | inactive |  |  |
| CCOC(=O)C1=C(C)NC(C)=C(C(=O)OC)C1c1cccc(Cl)c1Cl (configuration not stated) | inactive | inactive | inactive | inactive | inactive |  | inactive | inactive |  |
| CN=C(NC#N)NCCSCc1nc[nH]c1C | inactive | inactive | inactive | inactive | inactive | inactive | inactive |  | inactive |
| COCC(=O)O[C@]1(CCN(C)CCCc2nc3ccccc3[nH]2)CCc2cc(F)ccc2[C@@H]1C(C)C |  |  |  | inactive |  |  |  | 26.6 µM (active) | 19.4 µM (active) |
| CCC(=O)c1ccc2c(c1)N(CCCN(C)C)c1ccccc1S2 |  | inactive | inactive | inactive |  |  |  |  | 34.4 µM (active) |
| CC(=O)OC(C)C[N+](C)(C)C (configuration not stated) | inactive | inactive | inactive | inactive | inactive | inactive | inactive | inactive | inactive |
| COC(=O)[C@H]1[C@H]2C[C@@H]3c4[nH]c5cc(OC)ccc5c4CCN3C[C@H]2C[C@@H](OC(=O)c2cc(OC)c(OC)c(OC)c2)[C@@H]1OC | inactive | inactive | inactive | inactive | inactive |  | inactive | 23.7 µM (active) |  |
| COc1ccc2c(c1OC)C(=O)O[C@@H]2[C@H]1c2c(cc3c(c2OC)OCO3)CCN1C | inactive |  | inactive | inactive |  |  | inactive |  |  |
| CC(C)NCC(O)c1cc(O)cc(O)c1 (configuration not stated) | inactive | inactive | inactive |  | inactive | inactive | inactive | inactive | inactive |
| CCCCNC(=O)NS(=O)(=O)c1ccc(C)cc1 | inactive | inactive | inactive | inactive | inactive | inactive | inactive | inactive | inactive |
| CCCC(C(=O)OCCN(CC)CC)(c1ccccc1)c1ccccc1 | 30.9 µM (active) |  |  |  | inactive |  |  | 26.6 µM (active) | 19.4 µM (active) |
| OCCN1CCN(CC/C=C2/c3ccccc3Sc3ccc(C(F)(F)F)cc32)CC1 |  | inactive |  |  | 23.7 µM (active) |  |  |  | 13.7 µM (active) |
| CO[C@@]1(NC(=O)CSCC#N)C(=O)N2C(C(=O)O)=C(CSc3nnnn3C)CS[C@@H]21 | inactive | inactive | inactive | inactive | inactive | inactive | inactive | inactive | inactive |
| Cc1ccc(S(=O)(=O)NC(=O)NN2CCCCCC2)cc1 | inactive | inactive | inactive | inactive | inactive | inactive | inactive | inactive | inactive |
| O=C(CCNNC(=O)c1ccncc1)NCc1ccccc1 | inactive | inactive | inactive | inactive | inactive | inactive | inactive | inactive | inactive |
| C(=C\c1ccccc1)/CN1CCN(C(c2ccccc2)c2ccccc2)CC1 | inactive |  | inactive | inactive | inactive | inactive | inactive |  | inactive |
| Cc1nc2ccccn2c(=O)c1CCN1CCC(C(=O)c2ccc(F)cc2)CC1 | inactive | inactive | inactive | inactive | inactive |  | inactive |  | inactive |
| CNCCCN1c2ccccc2CCc2ccccc21 |  |  | inactive | inactive | inactive |  |  | inactive | 30.7 µM (active) |
| CN(C)CCCN1c2ccccc2Sc2ccc(C(F)(F)F)cc21 |  |  | inactive |  |  | 4.9 µM (active) |  |  |  |
| c1cc(CN2CCCCC2)cc(OCCCNc2nc3ccccc3s2)c1 |  | inactive |  | inactive |  |  | inactive |  | 24.4 µM (active) |
| CCc1cccc(N(C)C(N)=Nc2cccc3ccccc23)c1 |  | inactive |  | inactive | inactive |  |  | 18.8 µM (active) |  |
| CC1=C(C)C(=O)C(CCCCC#CCCCC#CCO)=C(C)C1=O | inactive | inactive | inactive |  |  |  | inactive |  | inactive |
| CCOC(=O)C1=C(C)NC(C)=C(C(=O)OC)C1c1cccc([N+](=O)[O-])c1 (configuration not stated) | inactive | inactive | inactive | inactive | inactive | inactive | inactive |  | inactive |

Source: PubChem BioAssay (NCATS)
